Growth data for 19 molecules are collected here from PubChem BioAssay (NCI).

Molecules are shown by their SMILES. This is part of a sample that, as a whole, favours compounds with a hit. Of some 83,000 tested, about 20% had one in any assay.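 Assay: single dose, 48 h. Readout: percent growth (0 = no net growth; negative = cell death). Active: <10.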 The source made the active and inactive calls.

In the first experiment the test system is NCI/ADR-RES ovarian. Put plainly: NCI-60 one-dose screen, 48 h (100 = growth as untreated, 0 = no growth, -100 = all killed). The following applies: 1 µM.
As for `CC/C(=C(/c1ccc(O)cc1)c1ccc(OCCN(C)C(=O)COCCOCCNC(=O)c2ccc3c(c2)CN([C@@H]2CCC(=O)NC2=O)C3=O)cc1)c1ccccc1`, the growth is 106% (inactive).
For `CC/C(=C(/c1ccc(O)cc1)c1ccc(OCCN(C)C(=O)CCOCCNC(=O)Cc2ccc3c(c2)CN([C@@H]2CCC(=O)NC2=O)C3=O)cc1)c1ccccc1`, the growth was 109% (inactive).
As to `CC/C(=C(/c1ccc(O)cc1)c1ccc(OCCN(C)C(=O)COCCOCCNC(=O)Cc2ccc3c(c2)CN([C@@H]2CCC(=O)NC2=O)C3=O)cc1)c1ccccc1`, the growth is 103% (inactive).
Take `CC/C(=C(\c1ccc(O)cc1)c1ccc(OCCNC)cc1)c1ccccc1`: the growth is 103% (inactive).
Same read-out and setting: for `CC/C(=C(\c1ccc(O)cc1)c1ccc(OCCN(C)C(=O)CCOCCNC(=O)c2ccc3c(c2)CN([C@@H]2CCC(=O)NC2=O)C3=O)cc1)c1ccccc1` the value was 106% (inactive); for `CC/C(=C(\c1ccc(O)cc1)c1ccc(OCCN(C)C(=O)COCCNC(=O)Cc2ccc3c(c2)CN([C@@H]2CCC(=O)NC2=O)C3=O)cc1)c1ccccc1`, 105% (inactive).

The experiment is the same for the next values; noted with them: 10 µM.
As to `CC/C(=C(/c1ccc(O)cc1)c1ccc(OCCN(C)C(=O)COCCOCCNC(=O)c2ccc3c(c2)CN([C@@H]2CCC(=O)NC2=O)C3=O)cc1)c1ccccc1`, the growth is 102% (inactive).
Still for that read-out and setting: under `CC/C(=C(/c1ccc(O)cc1)c1ccc(OCCN(C)C(=O)CCOCCNC(=O)Cc2ccc3c(c2)CN([C@@H]2CCC(=O)NC2=O)C3=O)cc1)c1ccccc1` stands 99.6% (inactive); under `CC/C(=C(/c1ccc(O)cc1)c1ccc(OCCN(C)C(=O)COCCOCCNC(=O)Cc2ccc3c(c2)CN([C@@H]2CCC(=O)NC2=O)C3=O)cc1)c1ccccc1`, 107% (inactive); under `CC/C(=C(\c1ccc(O)cc1)c1ccc(OCCNC)cc1)c1ccccc1`, 91.1% (inactive).
As for `CC/C(=C(\c1ccc(O)cc1)c1ccc(OCCN(C)C(=O)CCOCCNC(=O)c2ccc3c(c2)CN([C@@H]2CCC(=O)NC2=O)C3=O)cc1)c1ccccc1`, the growth was 102% (inactive).
For the molecule `CC/C(=C(\c1ccc(O)cc1)c1ccc(OCCN(C)C(=O)COCCNC(=O)Cc2ccc3c(c2)CN([C@@H]2CCC(=O)NC2=O)C3=O)cc1)c1ccccc1`, the growth was 98.7% (inactive).

Staying with this experiment, now noted: 10 µM unless noted.
As to `O=C(c1ccc(Cl)cc1)C1[C@H](c2ccccc2Cl)[C@@H](c2ccccc2)NC12C(=O)Nc1ccccc12` (stereo not given in full), the growth is -62.5% (active).
On to `O=C(c1ccc(O)cc1)C1[C@H](c2ccc(Cl)cc2)[C@@H](c2ccccc2)NC12C(=O)Nc1ccccc12` (stereo not given in full), for which the growth is -35% (active).
On the same count and under the same terms, under `Cc1ccc2nc(SCc3ccccc3F)n(-c3ccccc3)c(=O)c2c1` stands 89% (inactive).
As for `CCCCNc1ccc2c3c(cccc13)C(=O)N(NCC(O)COc1ccc3c(C)cc(=O)oc3c1)C2=O` (stereo not given), the growth was 85.8% (inactive).
Consider `c1n[nH]cc1-c1nc2ccc3[nH]ncc3c2c2c1CC1(CC2)COC1`, for which the growth was 108% (inactive).
`CCN1CCN(Cc2ccc(C(=O)Nc3cccc(Nc4ccc5c(OC)cccc5n4)c3)cc2C(F)(F)F)CC1`: the growth is -81% (active).
With `COc1ccc(-c2nc3ccccc3n2CC(=O)N=Nc2c(O)[nH]c3ccc(Br)cc23)cc1`, the growth is 78.9% (inactive).
As for `COc1ccc2[nH]c(=O)cc(-n3ncc(C(=O)/C=C/c4cc(OC)c(OC)c(OC)c4)c3C)c2c1`, the growth is 7.59% (active).
Turning to `CCCCCCCCc1cccc(CC(=O)Nc2ccc(C)cc2C(=O)O)c1`, the growth was 49.6% [25 µM] (inactive).
For `Cc1ccc2nc(NC(=O)Nc3cccc(Cl)c3)sc2c1`, the growth is 93.9% (inactive).
Regarding `O=C1Nc2ccccc2/C1=C\c1ccc(OCC(=O)c2ccc(Br)cc2)cc1`, the growth was 47.8% (inactive).
As for `COc1ccc2[nH]cc(-c3cc(N)n4nc(-c5c[nH]c6ccccc56)cc4n3)c2c1`, the growth was 27.7% (inactive).
Still for that read-out and setting: under `Cc1ccc(-c2cc(C(=O)N=Nc3c(O)[nH]c4ccc(F)cc34)c3ccccc3n2)cc1` stands 3.61% (active).
